Measurements reported in article PMC7862700, “An all-to-all approach to the identification of sequence-specific readers for epigenetic DNA modifications on cytosine”.

Assays:
Assay in all cases: DAPPL (digital affinity profiling via proximity ligation, sequencing); 10 mM Tris-HCl pH 7.5, 50 mM NaCl, 1 mM DTT, 4% glycerol, room temperature, 30 min; GST-TFs on glutathione beads, 16-mer random dsDNA library, 0.1% formaldehyde crosslink after washing; high values mean tight binding
FLI1 = target: T1, FLI1 (Homo sapiens, UniProt Q01543 1-452); conditions: protein: recombinant; tags: N-terminal GST; dsDNA, one strand shown
T1 sequence: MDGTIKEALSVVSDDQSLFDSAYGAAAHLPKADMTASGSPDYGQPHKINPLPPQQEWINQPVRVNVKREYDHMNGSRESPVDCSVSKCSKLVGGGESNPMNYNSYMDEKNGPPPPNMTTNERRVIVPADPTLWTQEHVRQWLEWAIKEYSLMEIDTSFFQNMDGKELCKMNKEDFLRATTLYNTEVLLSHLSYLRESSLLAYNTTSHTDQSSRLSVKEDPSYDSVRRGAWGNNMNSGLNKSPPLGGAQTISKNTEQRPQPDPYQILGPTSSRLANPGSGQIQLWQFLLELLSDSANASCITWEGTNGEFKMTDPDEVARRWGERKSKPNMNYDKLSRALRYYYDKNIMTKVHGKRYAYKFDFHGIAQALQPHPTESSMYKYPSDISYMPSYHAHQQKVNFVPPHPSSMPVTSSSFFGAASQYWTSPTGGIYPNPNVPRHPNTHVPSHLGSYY
How it was run: (§1)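 Each value of binding signal is a hexamer's read frequency for a factor divided by the same hexamer's frequency in the tag-only sample. Barcoded, bead-captured GST fusions of human transcription factors made in yeast were pooled with that sample and incubated with 200 nmole of a random double-stranded 16-mer DNA library in Tris/NaCl/DTT/glycerol buffer at room temperature for 30 min. Washing, 0.1% formaldehyde crosslinking, proximity ligation, PCR and Illumina NextSeq500 sequencing followed.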

ELK1 = target: T2, ELK1 (Homo sapiens, UniProt P19419 1-428); conditions: protein: recombinant; tags: N-terminal GST; dsDNA, one strand shown
T2 sequence: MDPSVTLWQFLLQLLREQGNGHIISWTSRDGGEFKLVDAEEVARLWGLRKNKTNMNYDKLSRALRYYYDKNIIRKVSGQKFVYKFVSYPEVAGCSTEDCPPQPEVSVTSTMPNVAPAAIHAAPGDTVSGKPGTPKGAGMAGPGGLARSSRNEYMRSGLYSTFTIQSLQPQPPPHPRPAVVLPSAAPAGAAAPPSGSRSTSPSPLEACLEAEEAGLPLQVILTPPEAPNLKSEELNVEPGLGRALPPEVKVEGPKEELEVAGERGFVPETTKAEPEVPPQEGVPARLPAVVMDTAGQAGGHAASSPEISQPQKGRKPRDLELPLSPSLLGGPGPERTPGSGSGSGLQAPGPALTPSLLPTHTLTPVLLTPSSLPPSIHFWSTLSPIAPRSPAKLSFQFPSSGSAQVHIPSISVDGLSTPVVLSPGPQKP
How it was run: as §1

GABPA = target: T3, GABPA (Homo sapiens, UniProt Q06546 1-454); conditions: protein: recombinant; tags: N-terminal GST; dsDNA, one strand shown
T3 sequence: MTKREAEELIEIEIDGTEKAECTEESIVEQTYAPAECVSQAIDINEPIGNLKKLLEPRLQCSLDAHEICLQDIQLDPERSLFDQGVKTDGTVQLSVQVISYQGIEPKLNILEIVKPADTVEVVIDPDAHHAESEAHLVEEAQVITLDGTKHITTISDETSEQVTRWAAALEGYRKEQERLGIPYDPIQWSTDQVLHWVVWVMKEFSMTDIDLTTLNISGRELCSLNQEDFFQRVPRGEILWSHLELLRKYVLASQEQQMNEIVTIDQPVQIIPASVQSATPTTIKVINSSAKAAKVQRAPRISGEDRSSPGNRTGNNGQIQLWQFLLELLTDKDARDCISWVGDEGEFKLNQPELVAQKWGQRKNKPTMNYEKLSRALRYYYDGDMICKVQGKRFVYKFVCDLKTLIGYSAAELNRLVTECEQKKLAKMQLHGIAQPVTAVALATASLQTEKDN
How it was run: as §1

ERG = target: T4, ERG (Homo sapiens, UniProt P11308 1-479); conditions: protein: recombinant; tags: N-terminal GST; dsDNA, one strand shown
T4 sequence: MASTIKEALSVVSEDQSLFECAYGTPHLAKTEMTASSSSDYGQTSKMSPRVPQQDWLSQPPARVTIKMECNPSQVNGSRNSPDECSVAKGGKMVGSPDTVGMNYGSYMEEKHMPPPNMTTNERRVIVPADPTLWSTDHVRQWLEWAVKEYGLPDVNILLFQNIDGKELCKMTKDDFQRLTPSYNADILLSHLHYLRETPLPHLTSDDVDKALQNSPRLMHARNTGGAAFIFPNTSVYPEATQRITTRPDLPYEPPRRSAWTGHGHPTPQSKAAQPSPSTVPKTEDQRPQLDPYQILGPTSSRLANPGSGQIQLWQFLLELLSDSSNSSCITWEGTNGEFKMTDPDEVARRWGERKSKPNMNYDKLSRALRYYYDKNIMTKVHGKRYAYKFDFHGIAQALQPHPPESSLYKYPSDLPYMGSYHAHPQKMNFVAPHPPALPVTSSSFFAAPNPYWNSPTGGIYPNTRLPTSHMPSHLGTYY
How it was run: as §1

ELF1 = ELF1 (Homo sapiens, UniProt P32519 1-619); conditions: protein: recombinant; tags: N-terminal GST; dsDNA, one strand shown
How it was run: as §1

EHF = target: T5, EHF (Homo sapiens, UniProt Q9NZC4 1-300); conditions: protein: recombinant; tags: N-terminal GST; dsDNA, one strand shown
T5 sequence: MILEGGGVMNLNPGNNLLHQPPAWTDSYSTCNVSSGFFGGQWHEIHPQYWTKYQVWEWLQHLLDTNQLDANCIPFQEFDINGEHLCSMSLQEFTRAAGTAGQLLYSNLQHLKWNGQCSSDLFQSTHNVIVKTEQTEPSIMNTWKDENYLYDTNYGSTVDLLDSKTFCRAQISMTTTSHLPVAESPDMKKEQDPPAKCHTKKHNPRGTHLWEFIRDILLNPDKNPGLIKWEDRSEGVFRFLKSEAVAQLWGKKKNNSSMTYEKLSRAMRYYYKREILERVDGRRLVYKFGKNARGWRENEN
How it was run: as §1

SPI1 = SPI1 (Homo sapiens, UniProt P17947 1-270); conditions: protein: recombinant; tags: N-terminal GST; dsDNA, one strand shown
How it was run: as §1

SPIB = SPIB (Homo sapiens, UniProt Q01892 1-262); conditions: protein: recombinant; tags: N-terminal GST; dsDNA, one strand shown
How it was run: as §1

ELK3 = target: T6, ELK3 (Homo sapiens, UniProt P41970 1-407); conditions: protein: recombinant; tags: N-terminal GST; dsDNA, one strand shown
T6 sequence: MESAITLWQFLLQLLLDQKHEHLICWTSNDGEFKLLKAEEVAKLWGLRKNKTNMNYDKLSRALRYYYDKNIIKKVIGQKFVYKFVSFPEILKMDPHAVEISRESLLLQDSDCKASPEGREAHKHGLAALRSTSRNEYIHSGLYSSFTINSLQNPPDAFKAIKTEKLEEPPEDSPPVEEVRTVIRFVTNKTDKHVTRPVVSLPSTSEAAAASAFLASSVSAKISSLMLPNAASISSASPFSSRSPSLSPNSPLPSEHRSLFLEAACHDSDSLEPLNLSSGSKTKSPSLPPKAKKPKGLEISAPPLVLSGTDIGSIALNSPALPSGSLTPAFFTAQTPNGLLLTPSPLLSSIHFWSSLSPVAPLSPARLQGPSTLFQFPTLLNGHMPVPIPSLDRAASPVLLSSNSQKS
How it was run: as §1

FEV = target: T7, FEV (Homo sapiens, UniProt Q99581 1-238); conditions: protein: recombinant; tags: N-terminal GST; dsDNA, one strand shown
T7 sequence: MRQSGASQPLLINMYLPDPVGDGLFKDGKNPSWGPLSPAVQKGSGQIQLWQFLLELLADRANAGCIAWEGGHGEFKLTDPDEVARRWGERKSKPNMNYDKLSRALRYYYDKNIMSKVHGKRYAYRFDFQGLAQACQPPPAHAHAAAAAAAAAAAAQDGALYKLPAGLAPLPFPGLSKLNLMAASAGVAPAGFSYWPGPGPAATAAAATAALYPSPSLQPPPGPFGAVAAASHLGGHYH
How it was run: as §1

ETV5 = ETV5 (Homo sapiens, UniProt P41161 1-510); conditions: protein: recombinant; tags: N-terminal GST; dsDNA, one strand shown
How it was run: as §1

HSF1 = HSF1 (Homo sapiens, UniProt Q00613 1-529); conditions: protein: recombinant; tags: N-terminal GST; chain copies: 3; dsDNA, one strand shown
How it was run: as §1

SPIC = target: T8, SPIC (Homo sapiens, UniProt Q8N5J4 1-248); conditions: protein: recombinant; tags: N-terminal GST; dsDNA, one strand shown
T8 sequence: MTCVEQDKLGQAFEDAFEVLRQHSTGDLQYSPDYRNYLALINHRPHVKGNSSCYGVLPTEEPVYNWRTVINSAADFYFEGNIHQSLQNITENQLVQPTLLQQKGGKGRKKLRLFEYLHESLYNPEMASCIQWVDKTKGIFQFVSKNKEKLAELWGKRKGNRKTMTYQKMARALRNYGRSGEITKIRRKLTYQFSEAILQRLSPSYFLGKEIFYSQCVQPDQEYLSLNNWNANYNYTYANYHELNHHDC
How it was run: as §1

ELF4 = ELF4 (Homo sapiens, UniProt Q99607 1-663); conditions: protein: recombinant; tags: N-terminal GST; dsDNA, one strand shown
How it was run: as §1

ELK4 = target: T9, ELK4 (Homo sapiens, UniProt P28324-2 1-405); conditions: protein: recombinant; tags: N-terminal GST; dsDNA, one strand shown
T9 sequence: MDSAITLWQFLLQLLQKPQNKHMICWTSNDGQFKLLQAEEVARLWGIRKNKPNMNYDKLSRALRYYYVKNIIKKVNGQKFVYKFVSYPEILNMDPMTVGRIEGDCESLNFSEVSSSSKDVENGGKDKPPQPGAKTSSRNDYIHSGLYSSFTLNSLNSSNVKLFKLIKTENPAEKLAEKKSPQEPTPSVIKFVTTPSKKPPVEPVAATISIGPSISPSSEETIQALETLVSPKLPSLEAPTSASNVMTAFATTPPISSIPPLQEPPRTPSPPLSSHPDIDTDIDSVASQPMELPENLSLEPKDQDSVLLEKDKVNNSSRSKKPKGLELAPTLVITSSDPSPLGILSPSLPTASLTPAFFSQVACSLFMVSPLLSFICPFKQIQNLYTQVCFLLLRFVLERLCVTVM
How it was run: as §1

ETV2 = target: T10, ETV2 (Homo sapiens, UniProt O00321 1-342); conditions: protein: recombinant; tags: N-terminal GST; dsDNA, one strand shown
T10 sequence: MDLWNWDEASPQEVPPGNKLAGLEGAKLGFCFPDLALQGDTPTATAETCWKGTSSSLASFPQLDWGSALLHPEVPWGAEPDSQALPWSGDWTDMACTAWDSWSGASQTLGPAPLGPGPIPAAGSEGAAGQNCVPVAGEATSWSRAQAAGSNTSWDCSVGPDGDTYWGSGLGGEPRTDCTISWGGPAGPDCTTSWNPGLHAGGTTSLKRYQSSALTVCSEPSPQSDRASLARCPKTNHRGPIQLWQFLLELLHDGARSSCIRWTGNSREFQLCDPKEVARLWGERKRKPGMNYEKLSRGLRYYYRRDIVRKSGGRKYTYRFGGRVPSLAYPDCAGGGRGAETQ
How it was run: as §1

ELF3 = target: T11, ELF3 (Homo sapiens, UniProt P78545 1-371); conditions: protein: recombinant; tags: N-terminal GST; dsDNA, one strand shown
T11 sequence: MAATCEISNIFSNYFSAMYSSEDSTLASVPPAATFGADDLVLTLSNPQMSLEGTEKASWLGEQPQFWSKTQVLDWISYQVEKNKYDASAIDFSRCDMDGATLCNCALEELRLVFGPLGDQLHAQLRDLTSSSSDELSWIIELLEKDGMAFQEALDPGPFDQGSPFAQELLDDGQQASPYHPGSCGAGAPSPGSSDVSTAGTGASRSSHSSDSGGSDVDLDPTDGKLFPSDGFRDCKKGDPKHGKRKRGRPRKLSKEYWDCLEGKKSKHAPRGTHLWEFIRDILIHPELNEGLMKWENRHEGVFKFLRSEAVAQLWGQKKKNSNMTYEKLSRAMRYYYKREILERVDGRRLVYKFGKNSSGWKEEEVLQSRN
How it was run: as §1

CRX = CRX (Homo sapiens, UniProt O43186 1-299); conditions: protein: recombinant; tags: N-terminal GST; dsDNA, one strand shown
How it was run: as §1

ETV1 = ETV1 (Homo sapiens, UniProt P50549 1-477); conditions: protein: recombinant; tags: N-terminal GST; dsDNA, one strand shown
How it was run: as §1

Chain of CRX (O43186 whole entry): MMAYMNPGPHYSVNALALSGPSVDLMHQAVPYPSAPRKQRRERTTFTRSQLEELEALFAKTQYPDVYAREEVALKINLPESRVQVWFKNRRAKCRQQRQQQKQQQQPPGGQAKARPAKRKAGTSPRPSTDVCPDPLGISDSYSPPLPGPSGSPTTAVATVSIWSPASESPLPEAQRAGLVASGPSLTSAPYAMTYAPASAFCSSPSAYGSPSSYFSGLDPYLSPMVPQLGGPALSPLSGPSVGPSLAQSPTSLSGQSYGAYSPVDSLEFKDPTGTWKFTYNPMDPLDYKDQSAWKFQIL
Chain of ETV1 (P50549 whole entry): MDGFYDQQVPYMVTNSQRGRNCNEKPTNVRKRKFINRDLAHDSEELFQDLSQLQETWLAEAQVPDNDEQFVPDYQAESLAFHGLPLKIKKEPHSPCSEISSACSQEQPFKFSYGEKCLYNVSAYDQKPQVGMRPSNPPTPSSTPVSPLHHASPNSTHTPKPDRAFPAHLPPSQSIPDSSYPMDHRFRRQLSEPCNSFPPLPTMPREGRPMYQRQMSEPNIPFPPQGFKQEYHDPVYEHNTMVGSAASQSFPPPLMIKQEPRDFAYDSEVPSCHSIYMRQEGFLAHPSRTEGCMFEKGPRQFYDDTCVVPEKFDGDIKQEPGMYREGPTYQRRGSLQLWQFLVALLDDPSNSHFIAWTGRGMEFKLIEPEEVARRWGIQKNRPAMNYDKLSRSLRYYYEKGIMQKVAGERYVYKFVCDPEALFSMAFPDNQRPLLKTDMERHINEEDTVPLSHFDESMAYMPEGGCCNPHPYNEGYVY
Chain of ELF4 (Q99607 whole entry): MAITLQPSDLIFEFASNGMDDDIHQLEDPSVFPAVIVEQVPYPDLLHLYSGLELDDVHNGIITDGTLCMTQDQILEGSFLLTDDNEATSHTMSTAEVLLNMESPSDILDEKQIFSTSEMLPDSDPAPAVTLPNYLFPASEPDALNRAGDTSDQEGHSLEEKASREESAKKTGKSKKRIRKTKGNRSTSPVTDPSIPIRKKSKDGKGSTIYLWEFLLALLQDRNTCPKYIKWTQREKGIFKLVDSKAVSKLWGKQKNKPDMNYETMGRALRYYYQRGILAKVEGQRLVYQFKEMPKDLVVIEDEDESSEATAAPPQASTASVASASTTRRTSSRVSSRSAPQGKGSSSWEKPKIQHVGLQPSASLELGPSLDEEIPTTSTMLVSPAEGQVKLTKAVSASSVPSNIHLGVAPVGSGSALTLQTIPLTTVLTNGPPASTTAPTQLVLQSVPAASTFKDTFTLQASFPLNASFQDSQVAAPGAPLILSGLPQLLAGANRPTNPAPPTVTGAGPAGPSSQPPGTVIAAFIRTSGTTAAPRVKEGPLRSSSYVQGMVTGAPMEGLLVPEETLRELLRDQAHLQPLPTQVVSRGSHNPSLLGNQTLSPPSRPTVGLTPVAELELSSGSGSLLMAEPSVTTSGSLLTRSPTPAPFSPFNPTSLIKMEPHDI
Chain of ELF1 (P32519 whole entry): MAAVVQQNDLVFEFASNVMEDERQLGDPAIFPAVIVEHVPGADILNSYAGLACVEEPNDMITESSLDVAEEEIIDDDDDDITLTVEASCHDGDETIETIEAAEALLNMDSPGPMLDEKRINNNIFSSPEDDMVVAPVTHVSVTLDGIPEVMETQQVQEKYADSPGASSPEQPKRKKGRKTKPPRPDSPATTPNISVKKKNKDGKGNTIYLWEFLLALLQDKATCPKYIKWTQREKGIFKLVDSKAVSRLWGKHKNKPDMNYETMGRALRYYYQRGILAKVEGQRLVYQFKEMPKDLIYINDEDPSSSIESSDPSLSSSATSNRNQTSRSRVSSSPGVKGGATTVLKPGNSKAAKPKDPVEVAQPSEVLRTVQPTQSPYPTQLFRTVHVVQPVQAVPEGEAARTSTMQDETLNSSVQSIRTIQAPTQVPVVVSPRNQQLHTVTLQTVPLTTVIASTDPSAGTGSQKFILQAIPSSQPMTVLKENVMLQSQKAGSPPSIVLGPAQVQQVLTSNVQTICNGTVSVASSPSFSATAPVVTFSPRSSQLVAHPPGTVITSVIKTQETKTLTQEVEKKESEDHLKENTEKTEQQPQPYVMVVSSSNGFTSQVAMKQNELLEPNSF
Chain of SPIB (Q01892 whole entry): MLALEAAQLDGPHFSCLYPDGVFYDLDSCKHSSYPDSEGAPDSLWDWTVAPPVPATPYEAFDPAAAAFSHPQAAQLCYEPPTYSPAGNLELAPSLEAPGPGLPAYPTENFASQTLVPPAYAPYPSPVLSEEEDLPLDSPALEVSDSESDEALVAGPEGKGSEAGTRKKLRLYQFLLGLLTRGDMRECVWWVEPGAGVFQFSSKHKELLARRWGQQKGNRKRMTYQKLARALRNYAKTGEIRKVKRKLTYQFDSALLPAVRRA
Chain of ETV5 (P41161 whole entry): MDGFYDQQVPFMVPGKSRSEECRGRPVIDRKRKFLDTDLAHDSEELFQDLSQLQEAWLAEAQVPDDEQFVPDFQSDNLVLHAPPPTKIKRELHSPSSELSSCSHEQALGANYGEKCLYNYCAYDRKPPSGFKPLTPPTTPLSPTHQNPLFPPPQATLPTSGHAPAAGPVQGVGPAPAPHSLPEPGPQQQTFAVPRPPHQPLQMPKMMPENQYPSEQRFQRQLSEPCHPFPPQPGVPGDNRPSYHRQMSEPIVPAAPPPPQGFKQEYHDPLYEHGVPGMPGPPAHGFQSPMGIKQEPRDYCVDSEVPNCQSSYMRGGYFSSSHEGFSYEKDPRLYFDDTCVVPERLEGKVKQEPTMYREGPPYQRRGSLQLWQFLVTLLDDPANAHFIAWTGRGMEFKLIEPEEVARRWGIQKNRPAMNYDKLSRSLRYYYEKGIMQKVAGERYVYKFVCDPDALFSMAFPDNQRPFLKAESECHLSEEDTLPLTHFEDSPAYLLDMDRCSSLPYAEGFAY
Chain of HSF1 (Q00613 whole entry): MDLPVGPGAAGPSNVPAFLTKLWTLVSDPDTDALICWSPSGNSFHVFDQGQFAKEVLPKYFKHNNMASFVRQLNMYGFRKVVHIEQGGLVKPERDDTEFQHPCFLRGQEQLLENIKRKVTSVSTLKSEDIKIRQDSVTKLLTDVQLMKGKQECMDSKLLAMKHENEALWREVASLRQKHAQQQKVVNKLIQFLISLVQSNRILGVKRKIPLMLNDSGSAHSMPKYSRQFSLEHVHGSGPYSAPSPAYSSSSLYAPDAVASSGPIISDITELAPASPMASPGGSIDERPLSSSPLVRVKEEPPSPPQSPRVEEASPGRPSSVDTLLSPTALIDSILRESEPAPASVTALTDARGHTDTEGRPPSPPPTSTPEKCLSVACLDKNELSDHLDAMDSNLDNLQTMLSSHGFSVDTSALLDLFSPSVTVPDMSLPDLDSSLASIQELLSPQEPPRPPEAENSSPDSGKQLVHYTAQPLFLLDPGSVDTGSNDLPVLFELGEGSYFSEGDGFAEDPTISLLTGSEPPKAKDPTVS

## CAATCT
FLI1
  binding signal: 1.24 fold enrichment (6-mer frequency, TF over GST control)
ELK1
  binding signal: 1.18 fold enrichment (6-mer frequency, TF over GST control)
GABPA
  binding signal: 1.18 fold enrichment (6-mer frequency, TF over GST control)
ERG
  binding signal: 1.13 fold enrichment (6-mer frequency, TF over GST control)
ELF1
  binding signal: 1.22 fold enrichment (6-mer frequency, TF over GST control)
EHF
  binding signal: 1.17 fold enrichment (6-mer frequency, TF over GST control)
SPI1
  binding signal: 1.26 fold enrichment (6-mer frequency, TF over GST control)
SPIB
  binding signal: 1.23 fold enrichment (6-mer frequency, TF over GST control)
ELK3
  binding signal: 1.14 fold enrichment (6-mer frequency, TF over GST control)
FEV
  binding signal: 1.2 fold enrichment (6-mer frequency, TF over GST control)
ETV5
  binding signal: 1.21 fold enrichment (6-mer frequency, TF over GST control)
HSF1
  binding signal: 1.48 fold enrichment (6-mer frequency, TF over GST control)
SPIC
  binding signal: 1.19 fold enrichment (6-mer frequency, TF over GST control)
ELF4
  binding signal: 1.2 fold enrichment (6-mer frequency, TF over GST control)
ELK4
  binding signal: 1.2 fold enrichment (6-mer frequency, TF over GST control)
ETV2
  binding signal: 1.3 fold enrichment (6-mer frequency, TF over GST control)
ELF3
  binding signal: 1.19 fold enrichment (6-mer frequency, TF over GST control)
CRX
  binding signal: 1.42 fold enrichment (6-mer frequency, TF over GST control)
ETV1
  binding signal: 1.26 fold enrichment (6-mer frequency, TF over GST control)
